According to paper PMC5540273 (PLoS ONE, 2017):

What was measured:
Settings in all cases: concentration: 1 μM, replicates: in singlicate; n = 1
HIPK2 = tested on: HIPK2
HIPK3 = tested on: HIPK3
HIPK4 = tested on: HIPK4
HPK1 = tested on: HPK1
HUNK = tested on: HUNK
ICK = tested on: ICK
IGF1R = tested on: IGF1R
IKK-alpha = tested on: T1, IKK-alpha
T1 construct: gene CHUK

IKK-beta = tested on: T2, IKK-beta
T2 construct: gene IKBKB

IKK-epsilon = tested on: T3, IKK-epsilon
T3 construct: gene IKBKE

INSRR = tested on: INSRR
INSR = tested on: INSR
IRAK1 = tested on: IRAK1
IRAK3 = tested on: IRAK3
IRAK4 = tested on: IRAK4
ITK = tested on: ITK
[1] = tested on: JAK1(JH1domain-catalytic)
[2] = tested on: JAK1(JH2domain-pseudokinase)
[3] = tested on: JAK2(JH1domain-catalytic)
[4] = tested on: JAK3(JH1domain-catalytic)
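Further: KINOMEscan kinase panel screen.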

SMILES	%Inh (HIPK2)	%Inh (HIPK3)	%Inh (HIPK4)	%Inh (HPK1)	%Inh (HUNK)	%Inh (ICK)	%Inh (IGF1R)	%Inh (IKK-alpha)	%Inh (IKK-beta)	%Inh (IKK-epsilon)	%Inh (INSRR)	%Inh (INSR)	%Inh (IRAK1)	%Inh (IRAK3)	%Inh (IRAK4)	%Inh (ITK)	%Inh [1]	%Inh [2]	%Inh [3]	%Inh [4]
COc1cc2ncnc(Nc3ccc(OCc4ccccc4Br)c(Cl)c3)c2cc1OC.Cl [GI261590]	0%	0%	0%	33%	11%	0%	0%	32%	16%	18%	0%	0%	32%	13%	18%	12%	17%	0%	0%	0%
FC(F)(F)c1ccc(-c2cc(-c3c[nH]nc3-c3ccccn3)ccn2)cc1 [GW599550]	0%	21%	0%	26%	0%	0%	28%	0%	0%	47%	0%	0%	25%	5%	3%	11%	29%	0%	14%	0%
O=C(NCCCN1CCCC1=O)c1cnc(NCc2cc(Cl)ccc2Cl)nc1NC1CCNCC1	0%	0%	13%	20%	0%	0%	0%	0%	0%	0%	13%	0%	37%	0%	2%	0%	1%	4%	33%	0%
Clc1ccc(-c2cc(-c3c[nH]nc3-c3ccccn3)ccn2)cc1 [GW681251]	0%	19%	0%	24%	6%	0%	4%	0%	28%	3%	0%	0%	43%	0%	8%	16%	0%	0%	2%	0%
COc1ccc(-c2oc3ncnc(N)c3c2-c2ccc(OC)cc2)cc1 [SB-589132]	25%	3%	0%	40%	8%	0%	0%	49%	4%	6%	0%	0%	56%	15%	58%	19%	25%	31%	1%	19%
Cl.c1ccc(Cn2ccc3cc(Nc4ncnc5ccccc45)ccc32)cc1 [GW275568]	0%	9%	0%	31%	3%	0%	0%	0%	0%	24%	0%	12%	0%	0%	0%	12%	18%	10%	100%	0%
COC(=O)c1cccc(NC(=O)NCCNc2ccnc(Nc3ccc(F)cc3)n2)c1 [GSK1379883]	0%	0%	0%	45%	90%	0%	6%	0%	0%	1%	0%	0%	13%	0%	4%	11%	30%	0%	1%	0%
CC(C)N1CCC(n2cnc(-c3ccc(F)cc3)c2-c2ccnc(N)n2)CC1 [SB-223132]	0%	0%	11%	0%	0%	0%	0%	0%	0%	0%	0%	0%	0%	23%	0%	0%	0%	56%	0%	24%
Fc1cccc(COc2ccc(Nc3ncnc4sc(-c5ccc[nH]5)cc34)cc2Cl)c1 [GW707818]	0%	1%	0%	39%	10%	0%	0%	0%	0%	0%	0%	13%	20%	0%	0%	0%	18%	4%	100%	0%
CC(=O)Nc1n[nH]c2ncc(-c3ccccc3)cc12 [SB-548492]	48%	34%	7%	23%	24%	28%	10%	0%	22%	0%	12%	0%	0%	25%	0%	0%	0%	87%	15%	0%
